Sampled rows, rich in hits. Any-hit rate of the full collection: about 3.2%.
p53ts 32C kill – qHTS Screen for Compounds that Selectively Target Cancer Cells with p53 Mutations: Cytotoxicity of p53ts Cells at the Permissive Temperature | H1299-p53A138V at 32C, ATP luminescence viability, 24 h | Potency, µM (titrated, usually from 46.1 µM), for the others: at the highest dose activity change, negative = cytotoxicity, hits mostly cytotoxic | 130,000 compounds, 0.93% hits | AID 924, 2007;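 note: potency is the fitted concentration of half-maximal effect; 0% = DMSO and -100% = full killing by reference compound; nearly all actives have a fitted effect of over 55% in size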
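Cells: H1299 p53ts (A138V), 600/well, pre-incubated 16–30 h at 37C. Cpd up to 46 uM, 24 h, 32C. Readout: ATPlite luminescence, 20 min RT. Normalization: DMSO vs tamoxifen 100 uM. AC50 by Hill equation.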
Tau fil binding – qHTS Assay for Tau Filament Binding; 71,000 compounds, 2% hits; recombinant tau filaments, thioflavin S fluorescence, 15 h; filaments grown with octadecylsulfate alongside compound; Potency, µM (titrated, usually from 57.1 µM), for inactives: at the top dose activity change, negative = inhibition; Microtubule-associated protein tau (Homo sapiens), P10636;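 note: potency is the fitted concentration of half-maximal effect; % is set by controls: 0 for no effect and ±100 for the full control effect; actives lower thioflavin S fluorescence by blocking filaments or displacing dye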
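His-tagged recombinant human tau (exons 2, 3 and 10 included), 1 uM, was induced to fibrillize by 30 uM sodium octadecylsulfate with compound present. After 15 h at 37 C, thioflavine S fluorescence (ex 450, em 510 nm) was read.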
p53ts 39C kill – qHTS Screen for Compounds that Selectively Target Cancer Cells with p53 Mutations: Cytotoxicity of p53ts Cells at the Nonpermissive Temperature. H1299-p53A138V viability at 39C, ATP luminescence, 24 h. 130,000 compounds, 1.5% hits. AID 902, 2007. Potency, µM (doses to about 46.1 µM), inactives show at the highest dose activity change, negative = cell killing, actives largely listed as cytotoxic; note: potency is the fitted concentration of half-maximal effect; % is set by controls: 0 for no effect and ±100 for the full control effect; nearly all actives have a fitted effect of over 55% in size
ERK AVP inh – qHTS Assay for Inhibitors of the ERK Signaling Pathway using a Homogeneous Screening Assay. HEK293-V1b, vasopressin-stimulated pERK AlphaScreen. Potency, µM (series often up to 57.5 µM), for inactives: at the highest dose activity, negative = inhibition, hits mostly inhibitors. 72,000 compounds, 0.99% hits; note: potency is the fitted concentration of half-maximal effect; % is set by controls: 0 for no effect and ±100 for the full control effect; nearly all actives have a fitted effect of over 55% in size
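HEK293 cells stably expressing V1b receptor, preincubated 30 min at 37 °C with compound, then stimulated 5 min with 25 nM vasopressin. Phospho-ERK by AlphaScreen SureFire after 5 h RT; normalized to DMSO and vasopressin; AC50 by Hill fit.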
TsaE inh – qHTS Assay for Inhibitors of YjeE | tRNA threonylcarbamoyladenosine biosynthesis protein TsaE (Escherichia coli (strain … | purified YjeE enzyme, qHTS inhibition assay | AID 605, 2007 | Potency, µM | 71,000 compounds, 0.05% hits
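Purified YjeE (10 uM) with BODIPY Texas Red-labeled ADP probe (2 uM); compounds pin-transferred, 15 min at room temperature. Binding inhibition read as decreased fluorescence polarization; ADP titration as control.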
Pol III holo inh – qHTS Assay for Inhibitors of DNA Polymerase III Holoenzyme System; reconstituted DNA polymerase III holoenzyme replication, biochemical; Potency, µM (highest dose often 57.1 µM), for the others: at the highest dose activity change, negative = inhibition; 71,000 compounds, 0.25% hits; AID 603, 2007; note: potency is the fitted concentration of half-maximal effect; % is set by controls: 0 for no effect and ±100 for the full control effect
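Reconstituted *E. coli* holoenzyme (0.35 nM Pol III, 1 nM beta, 154 nM SSB, 2 nM primase) was preincubated with compound for 15 min at RT. Synthesis on 1.4 nM ssM13Gori ran 35 min, then was stopped with PicoGreen/EDTA and read as dsDNA fluorescence.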
* = called active by the depositor; i = inactive; ? = inconclusive; . = no result shown; ! = not active in a repeat; [ ] = dose if it differs, or a comment. Calls come from the whole dose curve; as a rule, active = well fitted curve in the direction sought with a large enough effect; inconclusive = small, poorly fitted or top-dose-only effect, or another doubt; inactive = no such curve, though single readings can be large; an effect the other way counts as inactive or inconclusive.

SMILES	p53ts 32C kill	Tau fil binding	p53ts 39C kill	ERK AVP inh	TsaE inh	Pol III holo inh
COC(=O)c1nnc(-c2ccccc2)c(-c2ccccc2)n1	2%	3%	12%	-10%	i	-7%
CCc1ccc(-c2nc(CN3CCC(C(=O)NCCN(CC)c4ccccc4)CC3)c(C)o2)cc1	-1%	?	-4%	-4%	i	3%
CN(C)c1ccc(C(=S)N2CCN(c3ccccc3)CC2)cc1	4%	-3%	-17%	?	i	11%
Nc1ccc(C2CCCc3nonc32)c2nonc12 (stereo not given)	8%	25µM*	-8%	?	i	1%
O=C(NCc1ccccc1Cl)c1ccccc1NC(=O)c1nsc2ccccc12	-15%	.	-28%	.	.	.
Cc1ccc(NS(=O)(=O)c2cc(-c3cnc(C4CC4)o3)ccc2C)cc1Cl	14%	.	?	.	.	.
O=C(O)c1ccc2nc(-c3cc4cccc(O)c4oc3=O)[nH]c2c1	10µM*	.	?	.	.	.
CC(=O)NC(CC(=O)O)C(=O)O (stereo not given)	-12%	.	8%	16%	.	.
Nc1cccc(-c2nc3ccccc3[nH]2)c1	?	-2%	?	-3%	i	-2%
COc1ccc(CCN2CCC(Nc3nc4ccccc4n3Cc3ccc(F)cc3)CC2)cc1	-15%	101%[25.6 µM]	13µM*!	2%	i	-8%[25.6 µM]
COC(=O)c1ccc(NC(=O)CSc2nc3ccc(OC)cc3[nH]2)cc1	1%	.	-11%	.	.	.
Cc1ccc(C(C)C)c(OCC(=O)NCC2(N3CCOCC3)CCCCC2)c1	-8%	.	-24%	.	.	.
O=C(Oc1ccc(-c2cn3c(n2)SCC3)cc1)c1ccccc1	-14%	64%	-23%	16µM*	i	1%
CN(C)c1cccc(C(=O)Nc2cccc(F)c2)c1	?	-29%	-13%	-16%	i	-12%
COc1ccc(Cl)cc1S(=O)(=O)Nc1cccc(-c2ccc(N3CCCC3)nn2)c1	6%	.	5%	.	.	.
CCCCCCn1c(-c2ccco2)nc2oc3cc(OC)ccc3c(=O)c2c1=O	3%	3.2µM*	-5%	-22%	?	7%
CS(=O)(=O)c1sc2nc(-c3cccs3)cc(-c3ccccc3)c2c1N	2%	7.9µM*	-18%	?	i	0%
CC1CN(c2nc3ccccn3c(=O)c2/C=C(\C#N)S(=O)(=O)c2ccccc2)CC(C)O1 (stereo not given)	0%	20µM*	9%	?	i	-4%
Cc1oc(-c2ccccc2F)nc1CS(=O)(=O)CC(=O)N1CCN(c2ccc(Cl)cc2)CC1	2%	.	?	.	.	.
O=C(Cc1ccc(F)cc1)NCCc1csc(-c2ccc(C(F)(F)F)cc2)n1	5%	.	20µM*	.	.	.
Cc1ccc(N=Nc2ccc(N)cc2C)c(S(N)(=O)=O)c1	2%[9.22 µM]	4µM*	-2%[9.22 µM]	-1%[11.5 µM]	i	-5%[11.4 µM]
CCc1c(C)c2ccc(O)c(CN3CCN(c4ccc(OC)cc4)CC3)c2oc1=O	?	.	7.9µM*	.	.	.
Cc1oc(-c2ccc3c(c2)OCCO3)cc1C(=O)O	20µM*	10%	?	-25%	i	-3%
CCc1nnc(NC(=O)c2nc(SCc3ccccc3F)ncc2Cl)s1	4%	.	-18%	.	.	.
Nc1c(C(=O)OCC2CCCO2)c2nc3ccccc3nc2n1-c1ccc2c(c1)OCCO2 (stereo not given)	3%	-2%	-5%	20µM*	i	2%

Screening results from PubChem.
